Results from the supplement of paper PMC13380429.
Unmarked numbers belong to inactive results.

Test system: Vero E6 infected with SARS-CoV-2
Assay: inhibition of SARS-CoV-2 cytopathic effect; higher = more antiviral protection, active = above 15
Details: 48 h

SMILES | inhibition of SARS-CoV-2 cytopathic effect (1 nM) | inhibition of SARS-CoV-2 cytopathic effect (8.33 nM) | inhibition of SARS-CoV-2 cytopathic effect (100 nM) | inhibition of SARS-CoV-2 cytopathic effect (833.33 nM) | inhibition of SARS-CoV-2 cytopathic effect (10000 nM)
CCCn1c(=O)[nH]c2nc(-c3ccc(S(=O)(=O)N4CCN(c5ccc(Cl)cc5)CC4)cc3)[nH]c2c1=O | -0.12% | 0.44% | -0.16% | 1.71% | 1.22%
COc1cc2nc(C3CC3)nc(N3CCN(c4ccccc4OC)CC3)c2cc1OC | -1.86% | -1.01% | -1.01% | 1.94% | -4.17%
COC(F)(F)C(Cl)Cl [methoxyflurane] | 0.46% | 5.27% | 4.68% | 0.29% | -1.64%
O=S(=O)(c1cccc2c(O)nccc12)N1CCCNCC1 [hydroxyfasudil] | -1.12% | -1.29% | -1.81% | -2.35% | -0.71%
CCOc1cc2ncc(C#N)c(Nc3ccc(F)c(Cl)c3)c2cc1NC(=O)/C=C/CN(C)C [pelitinib] | -2.05% | -5.13% | -7.91% | -5.27% | 2.95%
Cn1c(C#N)ccc1-c1ccc2c(c1)C(C)(C)OC(=S)N2 [tanaproget] | 3.59% | 4.95% | 0.34% | 3.55% | 1.06%
N=C(N)NCCN1CCCCCCC1 [guanethidine] | 1.98% | 0.59% | 4.01% | 2.31% | 0.3%
Cc1noc(-c2ccc(-c3ccc(CC(=O)O)cc3)cc2)c1NC(=O)O[C@H](C)c1ccccc1 | 0.92% | 0.35% | -2.41% | -3.36% | -4.34%
CC(C)(CO)CCCCCCC(C)(C)CO [gemcadiol] | -2.86% | -2.01% | -1.65% | -2.84% | -2.43%
C#C[C@]1(OC(C)=O)CC[C@H]2[C@@H]3CCC4=C[C@@H](OC(C)=O)CC[C@@H]4[C@H]3CC[C@@]21C [ethynodiol-diacetate] | 1.35% | 3.73% | 2.52% | -2.62% | -1.63%
COc1ccccc1OCC(O)CO (stereo not given) [guaifenesin] | 1.29% | 1.07% | 0% | 0.99% | 0.94%
NC1(c2ccc(-c3nc4ccn5c(=O)[nH]nc5c4cc3-c3ccccc3)cc2)CCC1 | -1.08% | 0.48% | 2.84% | 1.79% | 24.5% (active)
CC(C)c1noc(N2CCC(COc3ccc(-c4ccc(S(C)(=O)=O)cc4)nc3)CC2)n1 | -1.46% | -1.84% | -1.48% | -0.49% | -0.23%
Cc1c(C(=O)NN2CCCCC2)nn(-c2ccc(Cl)cc2Cl)c1-c1ccc(I)cc1 | 0.54% | -3.71% | 3.18% | 1.67% | 2.28%
CC(C)[C@H](CO)Nc1nc(Nc2cc(N)cc(Cl)c2)c2ncn(C(C)C)c2n1 [aminopurvalanol-a] | 4.14% | 0.51% | -1.34% | -0.35% | -6.98%
Nc1ccc(F)cc1NC(=O)c1ccc(CNC(=O)/C=C/c2cccnc2)cc1 [chidamide] | 0.62% | 0.21% | -1.13% | 1.82% | -0.06%
O=C(NCCN1CCC2(CC1)C(=O)NCN2c1cccc(F)c1)c1ccc(F)c(F)c1 | 3.32% | 2.54% | 0.98% | 1.22% | 22% (active)
O=C[C@H](O)[C@@H](O)[C@H](O)CO [xylose] | 2.36% | 1.7% | -0.84% | -1.64% | -4.41%
Cc1cccc(C)c1NC(=O)CN1CCCCCC1 [pincainide] | -3.17% | -5.99% | -2.63% | -1.95% | 0.04%
COc1cccc(Nc2c(C(N)=O)cnc3c(C)cc(S(=O)(=O)c4cccc(C(=O)N(C)C)c4)cc23)c1 | 1.19% | 3.12% | 0.15% | 3.01% | 0.48%

SMILES | inhibition of SARS-CoV-2 cytopathic effect (1 nM) | inhibition of SARS-CoV-2 cytopathic effect (8.33 nM) | inhibition of SARS-CoV-2 cytopathic effect (100 nM) | inhibition of SARS-CoV-2 cytopathic effect (833.33 nM) | inhibition of SARS-CoV-2 cytopathic effect (10000 nM)
CN1CCN(CCCCN2C(=O)CN(/N=C/c3ccc(-c4ccc(Cl)cc4)o3)C2=O)CC1 [azimilide] | 0.53% | 0.51% | 2.48% | 0.41% | -1.08%
C=CC1=C(C)C2=CC3=NC(=C(CC(=O)O)C4=NC(=C(C)C4=C(O)O)C=c4[nH]c(c(C)c4CC)=CC1=N2)C(CCC(=O)O)C3C (stereo not given) [chlorophyllin] | -0.57% | -1.3% | -0.92% | -4.38% | -10.6%
COc1ccc(-c2cnc3c(-c4cccc5ncccc45)cnn3c2)cc1 | -0.88% | -0.75% | 0.925% | -0.45% | 0.53%
O=C1[C@H](CC[C@H](O)c2ccc(F)cc2)[C@@H](c2ccc(O)cc2)N1c1ccc(F)cc1 [ezetimibe] | 0.31% | 0.64% | -0.99% | 2.19% | 5.44%
O=C(NNC(=O)c1ccc(CNS(=O)(=O)c2ccc(F)c(Cl)c2)cc1)c1ccccc1 | -1.42% | -1.3% | 3.13% | 0.57% | -0.76%
CCC(CO)(C(=O)OC1CC2CCC(C1)[N+]2(C)C)c1ccccc1 (stereo not given) [troventol] | 1.78% | 6.67% | 0.13% | -1.03% | 2.53%
CCN(C(=O)c1c(O)c2c(Cl)cccc2n(C)c1=O)c1ccccc1 [laquinimod] | 1.55% | -0.45% | 0.71% | -5.3% | -6.25%
Clc1ccc2c(c1)N=C(N1CCNCC1)c1ccccc1N2 [desmethylclozapine] | 1.9% | 0.8% | 0.19% | 2.8% | -4.43%
COc1ccc(/C=C2\CCCN=C2c2cccnc2)c(OC)c1 | -0.63% | 0.1% | 0.18% | 1.08% | 2.4%
NC(=O)OCC(O)COc1ccc(Cl)cc1 (stereo not given) [chlorphensin-carbamate] | 2.19% | -1.72% | 1.24% | 2.98% | 4.44%
CN[C@@H]1[C@@H](O)[C@@H](O[C@@H]2[C@@H](O)[C@H](O[C@H]3OC(CN)=CC[C@H]3N)[C@@H](N)C[C@H]2N)OC[C@]1(C)O [Sisomicin (sulfate)] | 0.02% | 0.45% | 0.885% | -0.63% | -0.58%
Fc1ccc(-c2c3cccc(C(F)(F)F)c3nn2Cc2ccc(F)cc2Cl)cc1 | -0.96% | -3.42% | 2.69% | -1.23% | 2.25%
CCn1cc(C(=O)O)c(=O)c2cnc(N3CCNCC3)nc21 [pipemidic-acid] | 0.65% | 2.63% | 1.17% | -0.86% | 1.68%
CN(C)CCn1nnnc1SCC1=C(C(=O)O)N2C(=O)[C@@H](NC(=O)Cc3csc(N)n3)[C@H]2SC1 [cefotiam] | 1.69% | -0.06% | -0.67% | 1.14% | 0.56%
COC(=O)Nc1nc2cc(SC(C)C)ccc2[nH]1 [methiazole] | 0.45% | 0.55% | 2.08% | 2.73% | -1.24%
COc1ccc(CN2CCN(C(c3ccc(F)cc3)c3ccc(F)cc3)CC2)c(OC)c1OC [lomerizine] | 1.2% | -4.42% | -2.46% | -4.97% | -3.64%
CO/N=C(\C(=O)N[C@@H]1C(=O)N2C(C(=O)O)=C(CSc3nc(=O)c(O)nn3C)CS[C@H]12)c1csc(N)n1 [ceftriaxone] | -1.95% | -0.8% | 1.41% | 0.59% | 2.56%
C=C[C@]1(C)C[C@@H](OC(=O)CS[C@@H]2C[C@H]3CC[C@@H](C2)N3C)[C@]2(C)[C@H](C)CC[C@]3(CCC(=O)[C@H]32)[C@@H](C)[C@@H]1O [retapamulin] | -0.46% | 2.42% | 1.21% | 1.93% | -0.87%
CCCOc1ccc(C(=O)OCCN(CC)CC)cc1N [proxymetacaine] | 1.69% | 1.71% | 2.25% | 0.25% | 2%
